# Screens deposited in PubChem by The Scripps Research Institute Molecular Screening Center.
# ABHD5-PLIN5 inh – inhibitors of human ABHD5-perilipin-5 interaction. actives 0.78% (n = 360,000). Split G. princeps luciferase complementation, luminescence, 4 h. inhibition, % at 4 µM;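 active = inhibition above the mean inhibition across every tested compound plus 3 SD, cut at about 22% in these data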;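 note: 0% = DMSO only wells and the 100% control is not disclosed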
# TLR4-MyD88 BLA – blocks binding of human TLR4 to MyD88; O00206+Q99836; HeLa CL3-4 TLR4/MyD88 BLA complementation, FRET ratio; inhibition, % at 8.4 µM; actives 0.18% (n = 200,000); AID 861; in the data active = inhibition above about 25%;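 note: 0% = vehicle and 100% = reference inhibitor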
# TLR9-MyD88 block – inhibitors of human TLR9-MyD88 binding | inhibition, % at 4.98 µM | CHO BLA complementation TLR9-MyD88, CCF4 FRET ratio | actives 0.21% (n = 340,000) | Q9NR96+Q99836;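 active = inhibition above the mean over all tested compounds plus 3 SD, cut at about 21% in these data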;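 note: 0% = DMSO only wells and 100% = clavulanate BLA inhibitor control wells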
# Target sequence (Q99836 whole entry, looked up): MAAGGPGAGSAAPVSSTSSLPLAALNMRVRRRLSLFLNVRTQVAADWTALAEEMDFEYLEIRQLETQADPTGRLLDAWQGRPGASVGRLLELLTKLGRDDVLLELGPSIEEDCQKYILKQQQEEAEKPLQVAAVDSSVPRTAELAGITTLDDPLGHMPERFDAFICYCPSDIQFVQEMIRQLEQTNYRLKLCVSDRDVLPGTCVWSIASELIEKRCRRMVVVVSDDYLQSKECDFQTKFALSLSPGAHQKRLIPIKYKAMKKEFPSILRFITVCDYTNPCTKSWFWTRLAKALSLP
# Target sequence (Q9NR96 whole entry, looked up): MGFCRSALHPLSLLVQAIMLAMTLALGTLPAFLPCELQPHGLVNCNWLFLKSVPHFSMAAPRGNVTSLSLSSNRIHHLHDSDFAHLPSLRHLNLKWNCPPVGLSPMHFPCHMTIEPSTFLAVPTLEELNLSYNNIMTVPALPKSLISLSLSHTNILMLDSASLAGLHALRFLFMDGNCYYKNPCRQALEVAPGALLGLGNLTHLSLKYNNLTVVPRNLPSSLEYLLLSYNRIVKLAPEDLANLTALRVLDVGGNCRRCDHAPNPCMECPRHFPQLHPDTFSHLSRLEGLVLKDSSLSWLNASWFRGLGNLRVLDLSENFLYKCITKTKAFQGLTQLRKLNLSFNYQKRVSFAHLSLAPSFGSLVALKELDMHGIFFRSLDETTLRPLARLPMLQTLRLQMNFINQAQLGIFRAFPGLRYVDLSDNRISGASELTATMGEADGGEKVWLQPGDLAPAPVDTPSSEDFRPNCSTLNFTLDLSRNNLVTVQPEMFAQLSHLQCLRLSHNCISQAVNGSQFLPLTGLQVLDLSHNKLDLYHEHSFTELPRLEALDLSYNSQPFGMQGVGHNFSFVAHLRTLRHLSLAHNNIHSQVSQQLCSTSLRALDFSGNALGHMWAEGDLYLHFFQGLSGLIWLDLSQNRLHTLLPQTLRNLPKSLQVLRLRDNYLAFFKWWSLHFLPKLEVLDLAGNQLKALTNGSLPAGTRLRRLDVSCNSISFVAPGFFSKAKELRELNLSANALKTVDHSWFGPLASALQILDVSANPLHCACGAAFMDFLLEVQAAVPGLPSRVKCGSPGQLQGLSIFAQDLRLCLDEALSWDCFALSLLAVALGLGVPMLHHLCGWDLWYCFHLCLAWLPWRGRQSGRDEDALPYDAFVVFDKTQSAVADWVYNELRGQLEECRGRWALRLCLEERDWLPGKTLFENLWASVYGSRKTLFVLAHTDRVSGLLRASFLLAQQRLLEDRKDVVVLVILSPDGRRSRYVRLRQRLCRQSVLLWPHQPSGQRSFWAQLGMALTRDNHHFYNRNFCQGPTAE
# NOD2 RIPK2 PPI – NOD2-RIPK2 protein interaction inhibition. AID 624267. O43353. actives 0.38% (n = 360,000). CHO BLA complementation NOD2-RIPK2, CCF4 ratio. inhibition, % at 4.98 µM; in the data active = inhibition above about 21%;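 note: 0% = vehicle only and 100% = reference blocker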
# * = called active by the depositor; . = no result shown. Hits are enriched below; roughly 1.2% of the tested compounds scored in any of these assays.
SMILES,ABHD5-PLIN5 inh,TLR4-MyD88 BLA,TLR9-MyD88 block,NOD2 RIPK2 PPI
O=C(/C=C/c1ccco1)NC(=S)Nc1cccc([N+](=O)[O-])c1,23*,1,3,-26
CCc1ccc(-c2cn3nc(C)c(C)nc3n2)cc1,4,27*,-1,8
C/C(CC(=O)NC1CCCC1)=N\NC(=O)Cc1cccs1,63*,4,-5,-9
C#CCOCCOCCOCCNc1nc(N2CCN(C(=O)CCCCCCCCCCNC(=O)[C@H](CCCCN)n3cc(C)nn3)CC2)nc(N2CCN(C(=O)CCCCCCCCCCNC(=O)[C@@H]([C@H](C)CC)n3cc(CCCCCN)nn3)CC2)n1,45*,.,23*,50*
Cc1cc(N=Nc2ccccc2)c(NCC(O)C(O)C(O)CO)cc1C (stereo not drawn),22*,-2,-7,-1
Cc1cc(Nc2cccc(Cl)c2)nc(NCc2ccccc2)n1,22*,-14,8,0
O=C(CC(SCCO)c1ccc([N+](=O)[O-])cc1)c1ccco1 (stereo not drawn),23*,.,1,-5
C=CCOc1ccc(/C=C\c2nc(O)c([N+](=O)[O-])c(=O)[nH]2)cc1OCC,5,.,2,-6
O=c1c2c(-c3ccco3)csc2nc(SCc2cn3cccnc3n2)n1-c1ccccc1,48*,-5,-5,-4
COc1ccc(/C=C/C(=O)C(C(N)=O)=C2SCCS2)cc1,0,-13,8,0
CCN1CCN(CCNC(=O)c2ccc(/C=C3/Sc4ccccc4N(Cc4cccc(Cl)c4)C3=O)cc2)CC1,22*,-3,6,18
Cc1cc(O)c(C=O)c2c1C(=O)Oc1c(CO)c(O)c3c(c1O2)C(O)OC3=O (stereo not drawn),73*,-11,-2,-31
O=[N+]([O-])c1ccc(-c2cnc(SCc3ccccc3Cl)[nH]2)cc1,-7,25*,15,14
CN(C)C(CNC(=O)CNC(=O)c1ccc2ccccc2c1)c1ccccc1 (stereo not drawn),7,.,-1,-4
O=C(Nc1c(-c2ccccc2)[nH][nH]c1=O)c1ccco1,-42,.,.,-6
Cc1ccc(C(=O)N/C(=C\c2ccc(-c3cccc([N+](=O)[O-])c3)o2)C(=O)NCCCN(C)C)cc1,9,.,0,9
Cn1nc(SCc2ccccc2)c(=O)[nH]c1=O,-1,.,5,-4
O=C(CCCn1cc([N+](=O)[O-])cn1)NCc1ccccc1,1,11,-12,-4
O=C(Cn1c(=O)n(Cc2ccco2)c(=O)c2c3c(sc21)CCCCC3)c1ccccc1,51*,-10,3,3
O=C(C[n+]1ccc(/C=C/c2ccccc2)cc1)c1ccc2c(c1)OCCO2,23*,.,-9,-3
CCOCCCn1c(SCC(=O)Nc2ccc3[nH]c(=O)[nH]c3c2)nc2ccccc2c1=O,-2,.,1,5
C#CCOCCOCCOCCNc1nc(N2CCN(C(=O)CCCCCCCCCCNC(=O)Cn3cc(CCCCCN)nn3)CC2)nc(N2CCN(C(=O)CCCCCCCCCCNC(=O)[C@H]([C@@H](C)CC)n3cc(CCCCCN)nn3)CC2)n1,34*,.,5,14
Fc1cccc(C[n+]2csc3ccccc32)c1,36*,-7,-4,-3
CC(=O)c1c(C)[nH]c(C(=O)CN2C(=O)NC(C)(CCC(C)C)C2=O)c1C (stereo not drawn),-4,-4,-2,3
CC(C)CC(=O)/C(=C\c1ccc(Cl)cc1Cl)n1cncn1,95*,13,-3,-4
O=C(NCC1CC1)c1ccc(-c2cn[nH]c2)c2ccoc12,3,.,.,5
COc1ccc(CNC(=O)COC(=O)c2ccc(OCC3CCCO3)cc2)cc1 (stereo not drawn),-2,.,12,5
C#CCOCCOCCOCCNc1nc(N2CCN(C(=O)CCCCCCCCCCNC(=O)Cn3cc(C[C@@H](C)O)nn3)CC2)nc(N2CCN(C(=O)CCCCCCCCCCNC(=O)[C@H](CCCCN)n3cc(C[C@@H](C)CC)nn3)CC2)n1,43*,.,-2,24*
